The values that follow come from PubChem BioAssay.

Values without a mark were called inactive. For some assays here: Measured potencies and affinities stand elsewhere. Activity calls are given as the source filed them. Unless noted, the rule behind the calls is not given here.

A short description of assay [1]: antimalarial activity against Dd2 strain (AID 2302;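 active = growth inhibition above 50% at the single 2 µM test dose, taken to imply half-maximal potency below 2 µM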;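 note: 0% = DMSO untreated growth and 100% = chloroquine plus artemisinin killed control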). The note with it: P. falciparum Dd2 in RBCs, LDH growth readout, 72 h; at 2 µM; hits give high values.
Assay [2] is described as follows: HepG2 cytotoxicity, primary screen, cytotoxicity control for P. falciparum antimalarial project, cell-based, ATP luminescence (AID 2303;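 active = inhibition above 50%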;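 note: 0% = DMSO wells and 100% = digitonin-killed cells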). The note with it: HepG2 viability, 24-48 h, at 10 µM, hits give high values.
The target in assay [3] is L-lactate dehydrogenase (Plasmodium falciparum (isolate CDC / Honduras)) (UniProt Q27743). In words: PfLDH activity inhibition – cell lysate, 3D7 strain, counter-screen for P. falciparum growth inhibition project (AID 2304).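 Note: 0% = vehicle and 100% = reference inhibitor.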 The note with it: P. falciparum 3D7 crude extract, LDH APAD/NBT absorbance; at 2 µM; hits give high values. Background: Counterscreens check selectivity or assay interference.

Assay [4] is described as follows: inhibition of 3D7 malaria parasite growth – strain 3D7 (AID 2306).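 Note: 0% = DMSO wells and 100% = chloroquine plus artemisinin control wells.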 The note with it: P. falciparum 3D7 erythrocytic growth, LDH absorbance, 72 h; at 2 µM; hits give high values.
The target of assay [5] is Calcium-dependent protein kinase 1 (Plasmodium falciparum (isolate 3D7)) (UniProt P62344). The assay is described as follows: PfCDPK1 kinase inhibitors, biochemical, TCAMS library (AID 1159585; cut-off not given, nearly all actives have IC50 up to about 0.98 µM;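 note: inhibitors leave more ATP so luminescence rises with inhibition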). The note with it: recombinant PfCDPK1, Kinase-Glo ATP depletion luminescence. For orientation: Kinase-Glo reads ATP consumption through a luciferase reaction.
Assay [6] concerns the target Plasmodium falciparum protein kinase 6 (PK6, PF3D7_1337100) (UniProt Q8IDW1). In words: PfPK6 kinase inhibitors, biochemical, TCAMS library (AID 1159586). The note with it: recombinant PfPK6, Kinase-Glo ATP depletion luminescence.
For assay [7], the target named is Protein kinase 7 (PK7), Plasmodium falciparum 3D7 (PF3D7_0213400) (UniProt Q7YTF7). The assay is described as follows: inhibition of Plasmodium PK7 catalytic activity – biochemical, TCAMS antimalarial set, Kinase-Glo luminescence (AID 1159587). The note with it: recombinant PfPK7, Kinase-Glo ATP depletion luminescence.
Assay [8] deals with Calcium-dependent protein kinase 4 (Plasmodium falciparum (isolate 3D7)) (UniProt Q8IBS5). In words: PfCDPK4 kinase inhibitors, biochemical, TCAMS library (AID 1159588; cut-off not given, nearly all actives have IC50 up to about 0.91 µM). The note with it: recombinant PfCDPK4, Kinase-Glo ATP depletion luminescence.
Calcium-dependent protein kinase 4 (Plasmodium falciparum (isolate 3D7)), sequence (Q8IBS5 whole entry, looked up): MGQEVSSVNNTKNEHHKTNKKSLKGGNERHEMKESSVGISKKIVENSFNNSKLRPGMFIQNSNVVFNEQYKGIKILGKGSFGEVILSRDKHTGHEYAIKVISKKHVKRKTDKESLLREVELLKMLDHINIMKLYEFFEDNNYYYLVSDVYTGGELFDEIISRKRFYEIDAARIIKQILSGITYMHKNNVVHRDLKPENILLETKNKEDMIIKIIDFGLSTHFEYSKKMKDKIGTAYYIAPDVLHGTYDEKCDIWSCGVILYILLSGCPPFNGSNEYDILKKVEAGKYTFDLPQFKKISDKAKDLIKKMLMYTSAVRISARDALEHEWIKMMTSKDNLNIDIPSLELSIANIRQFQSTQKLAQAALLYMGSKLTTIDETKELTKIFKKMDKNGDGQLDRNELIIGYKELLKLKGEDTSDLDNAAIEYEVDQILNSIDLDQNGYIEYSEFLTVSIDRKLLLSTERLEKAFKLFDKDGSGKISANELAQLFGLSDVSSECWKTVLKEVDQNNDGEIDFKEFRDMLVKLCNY

L-lactate dehydrogenase (Plasmodium falciparum (isolate CDC / Honduras)), sequence (Q27743 whole entry, looked up): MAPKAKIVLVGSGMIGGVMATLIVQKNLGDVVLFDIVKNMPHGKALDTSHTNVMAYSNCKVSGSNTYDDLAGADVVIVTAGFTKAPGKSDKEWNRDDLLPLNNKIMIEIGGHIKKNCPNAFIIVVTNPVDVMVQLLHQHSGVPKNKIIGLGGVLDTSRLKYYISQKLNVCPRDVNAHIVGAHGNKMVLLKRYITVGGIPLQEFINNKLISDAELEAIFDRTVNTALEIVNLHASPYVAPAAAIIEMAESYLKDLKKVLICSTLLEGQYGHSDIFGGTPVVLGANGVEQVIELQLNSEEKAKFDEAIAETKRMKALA
Protein kinase 7 (PK7), Plasmodium falciparum 3D7 (PF3D7_0213400), sequence (Q7YTF7 1-343): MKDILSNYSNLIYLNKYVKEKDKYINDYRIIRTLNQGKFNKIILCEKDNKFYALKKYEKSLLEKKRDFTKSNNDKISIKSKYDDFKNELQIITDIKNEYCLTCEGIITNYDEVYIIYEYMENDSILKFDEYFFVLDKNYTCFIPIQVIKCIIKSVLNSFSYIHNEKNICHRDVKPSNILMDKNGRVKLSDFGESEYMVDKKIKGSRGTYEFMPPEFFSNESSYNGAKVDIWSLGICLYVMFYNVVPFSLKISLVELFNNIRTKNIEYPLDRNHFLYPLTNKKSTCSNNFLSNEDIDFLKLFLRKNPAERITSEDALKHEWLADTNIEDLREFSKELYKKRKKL
Calcium-dependent protein kinase 1 (Plasmodium falciparum (isolate 3D7)), sequence (P62344 whole entry, looked up): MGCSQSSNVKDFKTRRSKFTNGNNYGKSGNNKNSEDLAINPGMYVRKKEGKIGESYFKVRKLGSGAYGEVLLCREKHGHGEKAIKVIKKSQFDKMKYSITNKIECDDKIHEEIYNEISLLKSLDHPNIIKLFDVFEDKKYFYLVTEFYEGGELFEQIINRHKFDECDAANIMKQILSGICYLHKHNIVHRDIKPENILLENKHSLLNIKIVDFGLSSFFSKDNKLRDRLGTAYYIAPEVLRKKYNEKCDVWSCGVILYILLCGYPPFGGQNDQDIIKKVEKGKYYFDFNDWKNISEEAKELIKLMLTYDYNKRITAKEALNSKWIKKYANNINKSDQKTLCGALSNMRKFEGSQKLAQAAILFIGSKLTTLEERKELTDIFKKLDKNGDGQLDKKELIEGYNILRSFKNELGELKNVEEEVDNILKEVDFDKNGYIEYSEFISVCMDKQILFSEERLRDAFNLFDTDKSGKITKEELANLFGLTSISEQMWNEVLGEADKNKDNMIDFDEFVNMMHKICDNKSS
Plasmodium falciparum protein kinase 6 (PK6, PF3D7_1337100), sequence (Q8IDW1 1-305): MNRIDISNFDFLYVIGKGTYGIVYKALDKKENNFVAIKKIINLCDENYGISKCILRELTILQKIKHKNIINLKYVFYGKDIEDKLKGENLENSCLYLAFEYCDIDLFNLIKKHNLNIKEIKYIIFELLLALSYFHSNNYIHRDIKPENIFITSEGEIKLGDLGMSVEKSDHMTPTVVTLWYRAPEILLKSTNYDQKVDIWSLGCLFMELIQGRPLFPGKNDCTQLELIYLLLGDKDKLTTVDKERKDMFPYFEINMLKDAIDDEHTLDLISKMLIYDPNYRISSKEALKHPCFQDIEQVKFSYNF

As for `Cc1nc(C(=O)N2CCCC[C@H]2CNC(=O)c2ccc(-c3ccc(N4CCCC4=O)cc3C)cc2)c(-c2ccc(F)cc2)s1`, the growth inhibition is 94% (active) in assay [1] and 98% (active) in assay [4]. Moreover, the inhibition is 6% in assay [2] and 8% in assay [3]. The outcome in assay [5], in assay [6], in assay [7] and in assay [8] was inactive.

For the molecule `Oc1ccc2nc(NCCCc3ccccc3)nc(NCCc3ccccc3)c2c1`, the growth inhibition in assay [1] is 88% (active); in assay [4] it was 99% (active). The inhibition in assay [2] was 31%; in assay [3] it was -3%. Further, the outcome in assay [5], in assay [6], in assay [7] and in assay [8] was inactive.

Take `CC(=O)Nc1ccc(CN2CCC(NC(=O)c3ccc(-c4cccc(F)c4)s3)CC2)cc1`: the growth inhibition is 13% in assay [1] and 96% (active) in assay [4]. Moreover, the inhibition in assay [2] is 6%; in assay [3], 0%. Moreover, the result in assay [5], in assay [6], in assay [7] and in assay [8] was inactive.

On to `O=C(NCc1ccccc1)NC(CCCN1CCC(Oc2cccc(Cl)c2)CC1)c1ccc(Cl)c(Cl)c1` (configuration not stated), for which the values for the growth inhibition in assay [1] and in assay [4] were 57% (active) and 81% (active), respectively. The inhibition in assay [2] is 15%; in assay [3], 4%. Moreover, the outcome in assay [5], in assay [6], in assay [7] and in assay [8] was inactive.

As to `CC(C)(C)C/C=C\c1ccc(C(=O)NCC2CC2)cc1`, the growth inhibition in assay [1] is 88% (active); in assay [4], 94% (active). For the same molecule, the inhibition is 0% in assay [2] and -2% in assay [3]. Also, the result in assay [5], in assay [6], in assay [7] and in assay [8] was inactive.

In the case of `CSc1c(CNCCCNc2cc(=O)c3ccccc3[nH]2)[nH]c2ccccc12`, the growth inhibition in assay [1] is 21%; in assay [4], 87% (active). For the same molecule, the inhibition in assay [2] was 0%; in assay [3], 2%. For the same molecule, the result in assay [5], in assay [6], in assay [7] and in assay [8] was inactive.

Consider `COc1ccc(NC(=O)/C=C/c2ccccc2Cl)cc1OCCN1CCC(N2CCCCC2)CC1`, for which the figures for the growth inhibition in assay [1] and in assay [4] were 49% and 101% (active), respectively. The inhibition in assay [2] was 3%; in assay [3] it was 1%. The outcome in assay [5], in assay [6], in assay [7] and in assay [8] was inactive.

For `CCN(c1cc(C)nc(Nc2ccc(Cl)cc2)n1)[C@H]1CCN(Cc2ccccc2)C1`, the growth inhibition in assay [1] is 31%; in assay [4] it was 94% (active). Further, the figures for the inhibition in assay [2] and in assay [3] were 46% and 2%, respectively. The result in assay [5], in assay [6], in assay [7] and in assay [8] was inactive.

For the molecule `CC(=O)c1ccc(N2CCN(CCC3(c4ccc(Cl)c(Cl)c4)COCN(C(=O)c4ccccc4)C3)CC2)cc1` (configuration not stated), the growth inhibition in assay [1] was 95% (active); in assay [4], 88% (active). The inhibition was 12% in assay [2] and 5% in assay [3]. Further, the outcome in assay [5], in assay [6], in assay [7] and in assay [8] was inactive.

For `CC1(C)[C@H]2CC[C@@H](CNc3nc(NCCc4cnc[nH]4)nc(NCc4cc(F)ccc4F)n3)[C@@H]1C2`, the values for the growth inhibition in assay [1] and in assay [4] were 91% (active) and 100% (active), respectively. In addition, the inhibition is 0% in assay [2] and 6% in assay [3]. The outcome in assay [5], in assay [6], in assay [7] and in assay [8] was inactive.

As to `O=C(Nc1cccc(-c2ccc(-c3nc4ccc(C(F)(F)F)cc4[nH]3)cc2)c1)Nc1ccc(F)c(F)c1F`, the values for the growth inhibition in assay [1] and in assay [4] were 99% (active) and 102% (active), respectively. Further, the inhibition in assay [2] is 45%; in assay [3], -2%. Further, the outcome in assay [5], in assay [6], in assay [7] and in assay [8] was inactive.

As to `COc1ccc(-c2cccc(NC(=O)c3cccc(C#N)c3)c2)cc1CN1CCNCC1`, the values for the growth inhibition in assay [1] and in assay [4] were 15% and 101% (active), respectively. In addition, the inhibition was 27% in assay [2] and 0% in assay [3]. In addition, the result in assay [5], in assay [6], in assay [7] and in assay [8] was inactive.

As to `COc1ccc2ncc(F)c(CCN3CCC(NCc4cc(Br)c5c(c4)OCCO5)CC3)c2n1`, the growth inhibition is 94% (active) in assay [1] and 100% (active) in assay [4]. The inhibition in assay [2] is 26%; in assay [3], -2%. In addition, the result in assay [5], in assay [6], in assay [7] and in assay [8] was inactive.

Regarding `Nc1nc(N)c2c(ccc3nn(S(=O)(=O)N4CCCC4)cc32)n1`, the figures for the growth inhibition in assay [1] and in assay [4] were 0% and 95% (active), respectively. Further, the figures for the inhibition in assay [2] and in assay [3] were 69% (active) and 9%, respectively. For the same molecule, the outcome in assay [5], in assay [6], in assay [7] and in assay [8] was inactive.

In the case of `CN(Cc1cccc(F)c1)C1CCCN(c2cc(NC(=O)c3ccccc3)ccn2)C1` (configuration not stated), the values for the growth inhibition in assay [1] and in assay [4] were 50% (active) and 93% (active), respectively. For the same molecule, the inhibition in assay [2] is 3%; in assay [3], -3%. Further, the outcome in assay [5], in assay [6], in assay [7] and in assay [8] was inactive.

For `CC(C)CCNCc1ccc(OCc2ccccc2COc2ccc(CNCCC(C)C)cc2I)c(I)c1`, the figures for the growth inhibition in assay [1] and in assay [4] were 78% (active) and 101% (active), respectively. Further, the values for the inhibition in assay [2] and in assay [3] were 99% (active) and 0%, respectively. The result in assay [5], in assay [6], in assay [7] and in assay [8] was inactive.

In the case of `CC(C)C[C@H](NC(=O)c1cc(-c2ccc(F)cc2)no1)C(=O)O` (tested in a mixture with another compound), the values for the growth inhibition in assay [1] and in assay [4] were 4% and 82% (active), respectively. Also, the inhibition was 7% in assay [2] and -2% in assay [3]. For the same molecule, the result in assay [5], in assay [6], in assay [7] and in assay [8] was inactive.

Take `c1cc(CN2CCC(CCN3CCCCC3)CC2)cc(-c2csc(-c3nc4ccccc4[nH]3)c2)c1`: the growth inhibition in assay [1] and in assay [4] was 99% (active) throughout. Further, the inhibition is 89% (active) in assay [2] and -3% in assay [3]. In addition, the result in assay [5], in assay [6], in assay [7] and in assay [8] was inactive.

Regarding `O=C1COC2(CN1CC1CCN(Cc3ccc(O)c(Cl)c3)C1)c1ccccc1-c1ccccc12` (configuration not stated), the growth inhibition in assay [1] is 50% (active); in assay [4], 93% (active). The figures for the inhibition in assay [2] and in assay [3] were 6% and 1%, respectively. For the same molecule, the result in assay [5], in assay [6], in assay [7] and in assay [8] was inactive.

What is called inhibition is the drop in the measured response relative to a control, in per cent.
